Source: the supplement of paper PMC11732987, “Enantioselective OTUD7B fragment discovery through chemoproteomics screening and high-throughput optimisation” (Communications Chemistry, 2025)

Legend:
Assay in all cases: log2 ratio of Biotin-Ahx-Ub-VS probe labelling (fragment/DMSO); higher = less target engagement (more negative = stronger competition), active = hit call of the paper (q ≤ 0.05, log2 ratio ≤ -1)
Details in all cases: compound concentration: 200 uM; treatment time: 3 h
ALG13 = biological target: T1, ALG13 (UniProt Q9NP73)
T1 sequence (whole entry): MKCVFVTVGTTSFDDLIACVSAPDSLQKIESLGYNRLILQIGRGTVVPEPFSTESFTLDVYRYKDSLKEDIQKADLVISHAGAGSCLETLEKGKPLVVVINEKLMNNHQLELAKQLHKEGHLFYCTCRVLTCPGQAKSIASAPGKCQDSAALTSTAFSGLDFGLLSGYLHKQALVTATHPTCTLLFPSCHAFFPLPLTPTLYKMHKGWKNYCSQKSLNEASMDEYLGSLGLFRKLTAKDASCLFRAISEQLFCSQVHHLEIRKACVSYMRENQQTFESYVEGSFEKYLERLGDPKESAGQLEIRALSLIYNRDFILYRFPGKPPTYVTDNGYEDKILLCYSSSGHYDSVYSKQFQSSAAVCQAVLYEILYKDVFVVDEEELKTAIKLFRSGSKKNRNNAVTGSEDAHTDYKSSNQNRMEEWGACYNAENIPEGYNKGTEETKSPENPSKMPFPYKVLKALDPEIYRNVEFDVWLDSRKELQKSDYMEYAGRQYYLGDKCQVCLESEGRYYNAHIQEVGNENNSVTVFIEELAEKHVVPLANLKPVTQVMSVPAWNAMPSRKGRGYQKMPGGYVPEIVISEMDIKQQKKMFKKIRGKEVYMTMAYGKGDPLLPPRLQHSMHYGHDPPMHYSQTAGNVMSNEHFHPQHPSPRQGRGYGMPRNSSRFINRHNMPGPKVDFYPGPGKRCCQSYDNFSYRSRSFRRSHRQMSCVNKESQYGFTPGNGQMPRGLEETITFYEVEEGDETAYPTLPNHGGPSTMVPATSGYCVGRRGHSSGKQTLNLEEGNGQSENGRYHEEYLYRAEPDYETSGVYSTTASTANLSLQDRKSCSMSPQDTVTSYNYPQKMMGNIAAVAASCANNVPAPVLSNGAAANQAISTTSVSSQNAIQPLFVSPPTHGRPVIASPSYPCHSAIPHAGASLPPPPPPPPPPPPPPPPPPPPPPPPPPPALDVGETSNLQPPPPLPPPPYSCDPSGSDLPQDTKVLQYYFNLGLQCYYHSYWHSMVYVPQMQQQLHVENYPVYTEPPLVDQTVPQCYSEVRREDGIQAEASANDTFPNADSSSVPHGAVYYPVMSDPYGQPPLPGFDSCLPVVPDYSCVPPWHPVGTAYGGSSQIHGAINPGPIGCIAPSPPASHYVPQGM
Summary of the method: (§1)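 Using Biotin-Ahx-Ub-VS at 0.5 µM final for 1 h, DUBs were labelled in HEK293T lysate (495 µg per sample) that had first been treated in triplicate with fragment at 200 µM or vehicle for 3 h. NeutrAvidin enrichment, LysC and trypsin digestion and diaPASEF LC-MS/MS followed. Spectronaut label-free quantities were global-median-normalised. Values are average log2 fragment/vehicle ratios by unpaired t-test, using proteins with ≥2 unique peptides.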

ATXN3 = ATXN3 (UniProt P54252)
Summary of the method: as §1

BAP1 = biological target: T2, BAP1 (UniProt Q92560)
T2 sequence (whole entry): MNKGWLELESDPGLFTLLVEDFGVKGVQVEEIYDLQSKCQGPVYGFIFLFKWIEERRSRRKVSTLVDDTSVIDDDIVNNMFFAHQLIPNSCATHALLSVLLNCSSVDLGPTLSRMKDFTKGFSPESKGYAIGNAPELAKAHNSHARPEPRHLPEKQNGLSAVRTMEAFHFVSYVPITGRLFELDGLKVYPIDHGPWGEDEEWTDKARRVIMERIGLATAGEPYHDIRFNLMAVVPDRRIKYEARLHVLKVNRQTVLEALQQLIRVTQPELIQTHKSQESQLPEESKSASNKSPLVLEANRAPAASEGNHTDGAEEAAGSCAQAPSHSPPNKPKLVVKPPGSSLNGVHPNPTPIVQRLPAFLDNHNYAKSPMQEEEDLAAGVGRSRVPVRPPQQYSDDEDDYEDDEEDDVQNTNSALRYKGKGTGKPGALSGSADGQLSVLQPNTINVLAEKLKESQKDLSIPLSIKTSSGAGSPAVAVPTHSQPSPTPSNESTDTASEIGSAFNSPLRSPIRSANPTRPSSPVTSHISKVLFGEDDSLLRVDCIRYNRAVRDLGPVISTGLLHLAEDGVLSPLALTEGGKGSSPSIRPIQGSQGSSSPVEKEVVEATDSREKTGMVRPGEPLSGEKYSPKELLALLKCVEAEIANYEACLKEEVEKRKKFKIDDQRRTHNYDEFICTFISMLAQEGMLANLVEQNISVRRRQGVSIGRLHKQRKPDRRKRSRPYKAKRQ
Summary of the method: as §1

EIF3F = EIF3F (UniProt O00303)
Summary of the method: as §1

EIF3H = EIF3H (UniProt O15372)
Summary of the method: as §1

FAM105A = biological target: T3, FAM105A (UniProt Q9NUU6)
T3 sequence (whole entry): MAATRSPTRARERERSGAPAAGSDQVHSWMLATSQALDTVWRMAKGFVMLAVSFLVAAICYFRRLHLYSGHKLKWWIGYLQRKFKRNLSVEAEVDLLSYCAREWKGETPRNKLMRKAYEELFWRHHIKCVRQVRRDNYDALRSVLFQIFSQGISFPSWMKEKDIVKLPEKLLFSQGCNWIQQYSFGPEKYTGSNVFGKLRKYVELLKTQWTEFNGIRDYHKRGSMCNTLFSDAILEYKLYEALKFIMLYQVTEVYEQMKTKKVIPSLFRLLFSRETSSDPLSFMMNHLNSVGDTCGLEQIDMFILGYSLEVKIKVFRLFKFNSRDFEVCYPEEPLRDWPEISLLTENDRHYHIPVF
Summary of the method: as §1

OTUB1 = OTUB1 (UniProt Q96FW1)
Summary of the method: as §1

OTUD4 = biological target: T4, OTUD4 (UniProt Q01804)
T4 sequence (whole entry): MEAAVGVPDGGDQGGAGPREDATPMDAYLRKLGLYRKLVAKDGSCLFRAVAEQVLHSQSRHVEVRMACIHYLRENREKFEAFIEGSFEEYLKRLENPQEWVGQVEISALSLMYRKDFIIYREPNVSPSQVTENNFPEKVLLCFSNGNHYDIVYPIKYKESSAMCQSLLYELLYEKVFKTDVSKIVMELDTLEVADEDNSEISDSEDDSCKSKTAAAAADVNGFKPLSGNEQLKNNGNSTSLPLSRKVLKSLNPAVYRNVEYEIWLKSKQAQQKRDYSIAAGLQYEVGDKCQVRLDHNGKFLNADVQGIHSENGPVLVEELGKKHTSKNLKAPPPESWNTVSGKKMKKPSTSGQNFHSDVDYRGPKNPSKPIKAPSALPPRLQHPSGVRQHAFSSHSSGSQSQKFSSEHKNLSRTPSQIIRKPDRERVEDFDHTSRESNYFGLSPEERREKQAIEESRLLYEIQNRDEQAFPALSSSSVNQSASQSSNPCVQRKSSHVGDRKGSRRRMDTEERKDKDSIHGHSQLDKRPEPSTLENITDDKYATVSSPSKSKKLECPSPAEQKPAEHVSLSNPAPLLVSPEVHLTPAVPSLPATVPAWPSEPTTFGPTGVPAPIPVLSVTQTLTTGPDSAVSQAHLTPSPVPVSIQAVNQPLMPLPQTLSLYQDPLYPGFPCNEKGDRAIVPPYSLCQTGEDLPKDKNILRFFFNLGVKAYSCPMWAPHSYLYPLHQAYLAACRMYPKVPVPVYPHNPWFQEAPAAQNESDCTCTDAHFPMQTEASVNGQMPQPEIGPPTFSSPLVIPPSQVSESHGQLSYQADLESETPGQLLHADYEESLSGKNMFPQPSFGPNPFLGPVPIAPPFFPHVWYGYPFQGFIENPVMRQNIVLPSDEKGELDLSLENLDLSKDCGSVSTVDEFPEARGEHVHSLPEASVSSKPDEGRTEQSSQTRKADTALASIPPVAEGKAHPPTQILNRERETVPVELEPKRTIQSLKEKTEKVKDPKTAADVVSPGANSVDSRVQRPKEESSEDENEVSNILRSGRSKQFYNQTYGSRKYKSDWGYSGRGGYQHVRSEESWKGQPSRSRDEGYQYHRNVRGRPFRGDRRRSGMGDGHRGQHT
Summary of the method: as §1

OTUD5 = biological target: T5, OTUD5 (UniProt Q96G74)
T5 sequence (whole entry): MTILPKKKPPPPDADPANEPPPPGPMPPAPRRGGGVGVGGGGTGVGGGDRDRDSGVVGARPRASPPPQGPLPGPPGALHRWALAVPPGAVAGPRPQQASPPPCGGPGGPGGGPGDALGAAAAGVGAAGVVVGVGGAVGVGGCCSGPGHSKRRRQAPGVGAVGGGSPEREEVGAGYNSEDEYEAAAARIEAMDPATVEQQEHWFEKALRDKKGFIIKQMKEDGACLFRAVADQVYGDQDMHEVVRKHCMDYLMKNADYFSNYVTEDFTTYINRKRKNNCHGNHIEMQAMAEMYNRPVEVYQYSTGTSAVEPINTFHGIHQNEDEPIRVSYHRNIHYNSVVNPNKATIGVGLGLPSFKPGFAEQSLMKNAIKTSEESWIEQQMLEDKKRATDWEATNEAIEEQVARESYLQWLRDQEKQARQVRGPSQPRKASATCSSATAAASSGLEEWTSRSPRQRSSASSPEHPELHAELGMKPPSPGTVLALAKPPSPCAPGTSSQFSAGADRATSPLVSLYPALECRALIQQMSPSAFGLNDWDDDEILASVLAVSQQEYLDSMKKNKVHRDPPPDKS
Summary of the method: as §1

Measured: log2 ratio of Biotin-Ahx-Ub-VS probe labelling

Sequence of OTUB1 (Q96FW1 whole entry): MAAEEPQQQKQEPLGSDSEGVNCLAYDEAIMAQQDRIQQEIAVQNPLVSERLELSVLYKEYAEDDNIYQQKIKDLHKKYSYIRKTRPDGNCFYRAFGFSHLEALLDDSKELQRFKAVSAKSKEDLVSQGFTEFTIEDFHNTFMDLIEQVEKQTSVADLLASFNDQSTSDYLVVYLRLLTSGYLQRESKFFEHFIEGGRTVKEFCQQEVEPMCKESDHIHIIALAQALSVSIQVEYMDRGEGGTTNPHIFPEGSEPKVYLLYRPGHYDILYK
Sequence of EIF3H (O15372 whole entry): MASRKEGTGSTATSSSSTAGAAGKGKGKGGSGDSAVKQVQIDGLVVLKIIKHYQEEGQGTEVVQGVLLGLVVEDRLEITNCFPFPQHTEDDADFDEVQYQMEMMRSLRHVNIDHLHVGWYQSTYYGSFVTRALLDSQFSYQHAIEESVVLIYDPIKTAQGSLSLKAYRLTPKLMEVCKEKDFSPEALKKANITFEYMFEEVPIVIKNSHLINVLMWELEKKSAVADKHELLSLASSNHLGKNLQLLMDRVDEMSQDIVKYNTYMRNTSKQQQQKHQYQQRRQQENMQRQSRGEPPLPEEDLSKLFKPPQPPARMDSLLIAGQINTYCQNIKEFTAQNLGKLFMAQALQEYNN
Sequence of EIF3F (O00303 whole entry): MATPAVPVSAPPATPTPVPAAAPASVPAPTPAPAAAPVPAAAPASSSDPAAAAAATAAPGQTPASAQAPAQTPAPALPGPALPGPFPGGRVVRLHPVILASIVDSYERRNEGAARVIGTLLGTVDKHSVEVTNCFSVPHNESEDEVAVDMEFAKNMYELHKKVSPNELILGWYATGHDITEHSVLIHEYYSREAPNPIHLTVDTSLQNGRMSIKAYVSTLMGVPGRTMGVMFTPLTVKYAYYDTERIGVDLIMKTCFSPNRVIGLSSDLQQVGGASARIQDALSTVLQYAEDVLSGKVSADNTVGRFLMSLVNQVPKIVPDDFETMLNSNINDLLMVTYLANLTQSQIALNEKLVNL
Sequence of ATXN3 (P54252 whole entry): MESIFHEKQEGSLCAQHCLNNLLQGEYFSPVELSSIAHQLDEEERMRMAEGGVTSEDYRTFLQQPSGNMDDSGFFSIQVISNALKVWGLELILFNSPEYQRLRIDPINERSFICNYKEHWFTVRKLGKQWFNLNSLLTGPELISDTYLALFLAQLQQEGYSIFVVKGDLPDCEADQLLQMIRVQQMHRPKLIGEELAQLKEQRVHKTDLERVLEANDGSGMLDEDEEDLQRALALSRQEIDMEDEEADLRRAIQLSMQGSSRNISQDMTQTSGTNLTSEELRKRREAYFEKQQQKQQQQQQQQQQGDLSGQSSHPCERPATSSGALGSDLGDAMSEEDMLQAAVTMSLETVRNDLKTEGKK

Cl.O=C(CCl)N1CCN(Cc2ccccc2)CC1
inactive: ALG13 0.239 | ATXN3 -0.805 | BAP1 -0.734 | EIF3F -0.615 | EIF3H 0.134 | FAM105A -0.0745 | OTUB1 -0.185 | OTUD4 -0.316 | OTUD5 -0.551
